Inconclusive results are not listed. A number with no mark means an inactive call. Active and inactive are the calls of the source. Unless noted, the call rests on the fitted dose curve; in most records, active means well fitted cell-killing curve with a large enough effect in the repeat runs; inconclusive means weak or mixed curves, or effect the other way; inactive means no such curve, though single readings can be large or run the other way.
Biological target: Thyrotropin receptor (Homo sapiens) (UniProt P16473)
Sequence (P16473 whole entry, looked up): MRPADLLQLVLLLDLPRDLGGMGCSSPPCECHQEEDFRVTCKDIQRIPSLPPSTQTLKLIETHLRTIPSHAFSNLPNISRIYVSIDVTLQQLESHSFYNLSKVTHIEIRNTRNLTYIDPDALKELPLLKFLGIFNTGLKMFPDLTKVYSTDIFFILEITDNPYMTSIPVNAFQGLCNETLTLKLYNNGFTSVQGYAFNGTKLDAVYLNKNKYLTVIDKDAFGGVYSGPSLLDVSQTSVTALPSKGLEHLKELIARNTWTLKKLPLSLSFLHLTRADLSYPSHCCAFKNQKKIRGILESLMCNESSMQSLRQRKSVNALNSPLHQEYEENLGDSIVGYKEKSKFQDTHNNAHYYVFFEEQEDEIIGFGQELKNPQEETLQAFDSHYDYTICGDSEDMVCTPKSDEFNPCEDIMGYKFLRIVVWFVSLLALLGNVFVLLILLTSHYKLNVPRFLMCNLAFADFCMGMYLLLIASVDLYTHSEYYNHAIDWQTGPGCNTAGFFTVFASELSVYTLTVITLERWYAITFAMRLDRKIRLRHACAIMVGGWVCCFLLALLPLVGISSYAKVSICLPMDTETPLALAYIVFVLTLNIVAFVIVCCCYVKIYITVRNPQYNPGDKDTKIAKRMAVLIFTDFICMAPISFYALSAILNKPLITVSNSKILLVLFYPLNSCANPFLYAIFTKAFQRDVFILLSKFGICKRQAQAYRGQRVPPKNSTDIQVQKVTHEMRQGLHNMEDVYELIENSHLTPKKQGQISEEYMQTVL
Assay: qHTS assay to identify small molecule antagonists of the thyroid stimulating hormone receptor (TSHR) signaling pathway (AID 1259385; calls by dose curve; further: nearly all actives have a fitted effect of over 20% in size)
Settings: TSHR-HEK293 cAMP HTRF, TSH-stimulated antagonist mode; series mostly up to 92.4 µM; activity change, negative = inhibition: at the top concentration
Outline: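 TSHR-HEK293 cells (800/well) plated 18 h, then compounds with Ro20-1724 and TSH at 1.5 ng/mL final, 30 min at room temperature. cAMP quantified by HTRF (cAMP-d2/anti-cAMP-cryptate, 1 h); 15 concentrations in triplicate.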
On the % scale 0 is the no-effect control and ±100 the full control effect; potency means the concentration at half of the fitted maximal effect.

| Compound | activity change, negative = inhibition | Potency |
| --- | --- | --- |
| CCc1ccc(Br)cc1 | 5.13% |  |
| C=CCn1c(=O)n(CC=C)c(=O)n(CC=C)c1=O | 3.38% |  |
| COc1ccc(NC(=O)CC(C)=O)cc1 | -2.35% |  |
| Cc1cc(-c2ccc(N=Nc3cc(S(=O)(=O)O)c4ccccc4c3N)c(C)c2)ccc1N=Nc1cc(S(=O)(=O)O)c2ccccc2c1N | -1.01% |  |
| NC(=O)c1cccc([N+](=O)[O-])c1 | 4.8% |  |
| CCCCC(CC)CN1CN(CC(CC)CCCC)CC(C)(N)C1 (configuration not stated) |  | 21.1 µM (active) |
| CCCCCC/C=C\CCCCCCCC(=O)O | 0.351% |  |
| CCC(=O)OC(=O)CC | -0.18% |  |
| O=[N+]([O-])c1ccc(F)c(Cl)c1 | 1.46% |  |
| Oc1ccccc1O |  | inactive |

System: not listed separately
Assay: qHTS assay to identify small molecule agonists of the estrogen receptor alpha (ER-alpha) signaling pathway in the presence of an antagonist - cell viability counter screen (AID 1259386);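 further: cells exposed to compounds for 22 h at 37 °C before the viability read; nearly all actives have a fitted effect of over 30% in size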
Settings: VM7Luc4E2 viability, CellTiter-Fluor fluorescence, 22 h; series mostly up to 92.4 µM; activity change, negative = cytotoxicity: at the top concentration
Outline: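 Using estrogen-depleted VM7Luc4E2 cells, the 15-concentration compound series was applied together with 10.0nM ICI-182,780 and incubated 22hr at 37C/5% CO2. Cell viability was then scored by CellTiter-Fluor.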

| Compound | activity change, negative = cytotoxicity | Potency |
| --- | --- | --- |
| CN1CCC[C@@H]1CCO[C@](C)(c1ccccc1)c1ccc(Cl)cc1 | -5.3% [at 42.5 µM] |  |
| COCCOc1cc2cc(C(=O)NC3CCN(C(C)C)CC3)n(CC(=O)Nc3ccc(Cl)cn3)c2cn1 | -10.2% |  |
| CCC(CC)C(C)CCOC(C)=O (configuration not stated) | -1.39% |  |
| CC(CCc1ccccc1)NCC(O)c1ccc(O)c(C(N)=O)c1 (configuration not stated) |  | 27.3 µM (active) |
| CCc1cccc(CC)c1NC(=O)CN(CC(=O)O)CC(=O)O | -0.186% [at 42.5 µM] |  |
| CC(C)(C)CC(C)(C)c1ccc(Nc2ccc(C(C)(C)CC(C)(C)C)cc2)cc1 | 1.15% [at 8.39 µM] |  |
| O=C(O)c1ccc2cc(C(=O)O)ccc2c1 | 0.639% |  |
| Sc1nc2ccccc2s1 | 1.32% |  |
| C#C[C@]1(O)CC[C@H]2[C@@H]3[C@H](C)CC4=C(CCC(=O)C4)[C@H]3CC[C@@]21C | 0.106% [at 42.5 µM] |  |
| CCCC1CCC(=O)CC1 | 1.22% |  |
| CCCC(=O)OC(C)(C)Cc1ccccc1 | -2.35% |  |
| c1ccc(SSc2ccccc2)cc1 | -4.07% |  |
| O=C1c2ccccc2C(=O)N1SC1CCCCC1 |  | inactive |
| Cc1nc(-c2ccc(Cl)cc2)oc1COC(C)(C)C(=O)O | -0.329% [at 42.5 µM] |  |
| O=S(=O)(O)c1ccc(N=Nc2c(O)ccc3ccccc23)cc1 |  | 27.3 µM (active) |
| O=C1CCCCCCCCCCCCCCCO1 | 1.98% |  |
| CC/C=C\CCCCCO | 2.19% |  |
| Cc1cccc2cccnc12 | 2.07% |  |
| COc1cccc(OC)c1C(=O)O | 2.71% |  |

| Compound | activity change, negative = cytotoxicity | Potency |
| --- | --- | --- |
| CCc1ccc(Br)cc1 | -0.193% |  |
| CCCCOC(=O)CC | 2.85% |  |
| CCCC(=O)OCCc1ccccc1 | 2.23% |  |
| C=CCn1c(=O)n(CC=C)c(=O)n(CC=C)c1=O | -5.2% |  |
| CCn1c2ccccc2c2cc([N+](=O)[O-])ccc21 | -6.92% |  |
| COc1ccc(NC(=O)CC(C)=O)cc1 | -4.66% |  |
| Cc1cc(-c2ccc(N=Nc3cc(S(=O)(=O)O)c4ccccc4c3N)c(C)c2)ccc1N=Nc1cc(S(=O)(=O)O)c2ccccc2c1N |  | 30.8 µM (active) |
| NC(=O)c1cccc([N+](=O)[O-])c1 | 4.56% |  |
| CCCCC(CC)CN1CN(CC(CC)CCCC)CC(C)(N)C1 (configuration not stated) | -3.6% [at 42.5 µM] |  |
| OCC(F)(F)F | 1.33% |  |
| CCCCCC/C=C\CCCCCCCC(=O)O | -4.96% |  |
| CCC(=O)OC(=O)CC | 4.02% |  |
| C=CCCC(=O)/C=C/C1C(C)=CCCC1(C)C (configuration not stated) | 0.7% |  |
| COC(C)=O | 0.681% |  |
| OC12N=C(c3ccccc3)SC1Cc1cc(Cl)ccc12 (configuration not stated) | -12.9% |  |
| CCCCOC(=O)CO | -1.35% |  |
| O=[N+]([O-])c1ccc(F)c(Cl)c1 | 2.12% |  |
| Oc1ccccc1O | -4.93% |  |

Source: PubChem BioAssay (Tox21)
